Measured values reported in PubChem BioAssay.
Unmarked numbers belong to inactive results. Active and inactive are the calls of the source.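 How the source made its calls, unless noted: active means mean inhibition above 46.68%, the untreated control wells mean plus 3 SD; inactive means the rest.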

Key:
[1] = molecular target: Nuclear receptor coactivator 3 (Homo sapiens) (UniProt Q9Y6Q9); assay: SRC3 coactivator transcriptional activity inhibitors, confirmation, cell-based, luminescence, quadruplicate (AID 588792;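 active means mean inhibition over 43.08%, the solvent-only control mean plus 3 SD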;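 further: 0% = DMSO treated cells and 100% = gossypol at 36 µM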); details: HEK293 GAL4-SRC3 luciferase reporter, at 3.6 µM, active compounds read high
[2] = test system: transactivating tegument protein VP16 (Human herpesvirus 1), Gal4-VP16 luciferase reporter; assay: VP16 transactivation inhibitors, counter-screen for SRC3 inhibitor project, cell-based, luminescence, high throughput (AID 588794; in the data active means inhibition above about 30%); details: mammalian cells, VP16-driven luciferase reporter luminescence; at 3.6 µM; active compounds read high
[3] = molecular target: Nuclear receptor coactivator 1 (Homo sapiens) (UniProt Q15788); assay: SRC1 coactivator transcriptional activity inhibitors, confirmation, cell-based, luminescence, quadruplicate (AID 588820); details: HEK293 GAL4-SRC1 luciferase reporter, at 3.6 µM, active compounds read high;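 further: 0% = DMSO wells and 100% = gossypol 36 µM treated wells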
[4] = VP16 transactivation inhibitors, counter-screen for SRC1 inhibitor project, cell-based, luminescence, high throughput (AID 588824; in the data active means inhibition above about 25%); details: cell-based VP16 transactivation luciferase luminescence; at 3.6 µM; active compounds read high
[5] = StAR promoter reporter inhibitors, counter-screen for LRH-1 inverse agonist project, cell-based, luminescence, high throughput (AID 651611; in the data active means inhibition above about 28%); details: StAR promoter luciferase reporter counterscreen, at 3.6 µM, active compounds read high
[6] = molecular target: Nuclear receptor subfamily 5 group A member 2 (Homo sapiens) (UniProt O00482); assay: LRH-1 (NR5A2) inverse agonists, retest, confirmation, cell-based, luminescence (AID 651613; in the data active means inhibition above about 42%;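 further: HEK293T cells co-transfected with LRH-1 and StAR promoter luciferase reporter; 0% = vehicle wells and 100% = parental cells lacking receptor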); details: cell-based LRH-1 luciferase reporter, inverse agonism; at 3.6 µM; active compounds read high
[7] = molecular target: Steroidogenic factor 1 (Homo sapiens) (UniProt Q13285); assay: SF1 (NR5A1) inverse agonists, counter-screen for LRH-1 inverse agonist project, cell-based, luminescence, high throughput (AID 651614; in the data active means inhibition above about 44%;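 further: cells cotransfected with StAR promoter reporter and SF1 expression vector; 0% = vehicle on cells with receptor and 100% = vehicle on cells lacking receptor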); details: cell-based SF1 luciferase reporter, at 3.6 µM, active compounds read high
[8] = VP16 transactivation reporter inhibitors, counter-screen for LRH-1 inverse agonist project, cell-based, luminescence, high throughput (AID 651615; in the data active means inhibition above about 33%); details: Gal4-VP16 luciferase reporter cells, at 3.6 µM, active compounds read high

Nuclear receptor coactivator 3 (Homo sapiens), sequence (Q9Y6Q9 whole entry, looked up, the tested form may be a part): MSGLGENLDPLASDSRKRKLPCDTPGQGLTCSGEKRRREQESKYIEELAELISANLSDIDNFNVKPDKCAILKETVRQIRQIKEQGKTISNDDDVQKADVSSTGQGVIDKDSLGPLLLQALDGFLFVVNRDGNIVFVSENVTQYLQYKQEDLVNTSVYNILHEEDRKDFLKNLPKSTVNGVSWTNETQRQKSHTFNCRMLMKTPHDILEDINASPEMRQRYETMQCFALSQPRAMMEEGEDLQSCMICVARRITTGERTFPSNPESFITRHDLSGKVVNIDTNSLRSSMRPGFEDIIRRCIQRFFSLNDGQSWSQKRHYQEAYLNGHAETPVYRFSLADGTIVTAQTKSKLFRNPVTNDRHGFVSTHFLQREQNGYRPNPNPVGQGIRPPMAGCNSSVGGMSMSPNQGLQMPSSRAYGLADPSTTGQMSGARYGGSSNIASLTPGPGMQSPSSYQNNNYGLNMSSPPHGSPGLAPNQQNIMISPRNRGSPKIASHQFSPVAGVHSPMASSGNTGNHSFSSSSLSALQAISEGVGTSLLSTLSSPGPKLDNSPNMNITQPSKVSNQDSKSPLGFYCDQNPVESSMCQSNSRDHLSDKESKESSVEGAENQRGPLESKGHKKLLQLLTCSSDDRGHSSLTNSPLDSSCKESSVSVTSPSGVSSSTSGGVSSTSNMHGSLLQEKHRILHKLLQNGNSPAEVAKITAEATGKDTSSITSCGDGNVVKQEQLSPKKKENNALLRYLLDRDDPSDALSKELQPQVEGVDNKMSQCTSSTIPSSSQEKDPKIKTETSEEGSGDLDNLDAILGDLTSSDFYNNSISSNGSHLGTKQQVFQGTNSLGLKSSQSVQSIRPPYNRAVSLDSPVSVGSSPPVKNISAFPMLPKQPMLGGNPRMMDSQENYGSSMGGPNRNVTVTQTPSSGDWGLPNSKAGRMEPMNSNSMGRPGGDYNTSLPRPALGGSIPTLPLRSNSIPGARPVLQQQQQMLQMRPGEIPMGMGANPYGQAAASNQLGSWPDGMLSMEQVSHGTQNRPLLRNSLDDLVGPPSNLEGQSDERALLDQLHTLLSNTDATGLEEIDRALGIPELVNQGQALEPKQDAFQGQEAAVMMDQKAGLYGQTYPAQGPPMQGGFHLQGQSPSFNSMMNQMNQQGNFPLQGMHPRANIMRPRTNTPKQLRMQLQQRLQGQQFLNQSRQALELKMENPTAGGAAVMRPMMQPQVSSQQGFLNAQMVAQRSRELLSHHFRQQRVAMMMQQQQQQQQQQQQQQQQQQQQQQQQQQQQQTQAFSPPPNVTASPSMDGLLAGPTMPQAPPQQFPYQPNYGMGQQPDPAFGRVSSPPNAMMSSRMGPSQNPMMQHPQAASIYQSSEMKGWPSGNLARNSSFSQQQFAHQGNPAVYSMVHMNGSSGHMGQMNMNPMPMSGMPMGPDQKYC
Nuclear receptor subfamily 5 group A member 2 (Homo sapiens), sequence (O00482 whole entry, looked up): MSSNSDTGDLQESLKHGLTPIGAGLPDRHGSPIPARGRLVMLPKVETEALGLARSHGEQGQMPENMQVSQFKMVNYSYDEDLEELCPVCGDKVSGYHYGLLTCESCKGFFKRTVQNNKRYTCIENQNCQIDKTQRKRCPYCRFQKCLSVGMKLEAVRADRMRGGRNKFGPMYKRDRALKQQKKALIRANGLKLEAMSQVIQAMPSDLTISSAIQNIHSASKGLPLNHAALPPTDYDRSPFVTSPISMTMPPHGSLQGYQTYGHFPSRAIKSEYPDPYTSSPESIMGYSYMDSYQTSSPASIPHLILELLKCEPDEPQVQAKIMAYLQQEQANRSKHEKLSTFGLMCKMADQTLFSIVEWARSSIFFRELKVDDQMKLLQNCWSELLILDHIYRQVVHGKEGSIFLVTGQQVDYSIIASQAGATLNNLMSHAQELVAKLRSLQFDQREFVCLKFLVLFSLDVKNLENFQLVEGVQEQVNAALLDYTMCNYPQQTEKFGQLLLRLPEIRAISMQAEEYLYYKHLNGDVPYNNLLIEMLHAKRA
Steroidogenic factor 1 (Homo sapiens), sequence (Q13285 whole entry, looked up, the tested form may be a part): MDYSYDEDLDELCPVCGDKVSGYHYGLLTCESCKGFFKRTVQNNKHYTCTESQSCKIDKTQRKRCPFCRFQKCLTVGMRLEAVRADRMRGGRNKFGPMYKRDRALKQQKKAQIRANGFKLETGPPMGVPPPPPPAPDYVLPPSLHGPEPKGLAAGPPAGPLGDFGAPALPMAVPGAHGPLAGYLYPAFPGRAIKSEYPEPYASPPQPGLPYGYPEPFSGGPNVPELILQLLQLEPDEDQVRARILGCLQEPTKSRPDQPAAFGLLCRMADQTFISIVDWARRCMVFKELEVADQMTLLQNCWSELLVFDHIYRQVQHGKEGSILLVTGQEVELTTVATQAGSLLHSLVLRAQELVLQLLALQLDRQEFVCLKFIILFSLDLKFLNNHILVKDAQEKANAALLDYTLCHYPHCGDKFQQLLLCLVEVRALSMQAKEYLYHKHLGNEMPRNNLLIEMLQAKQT
Nuclear receptor coactivator 1 (Homo sapiens), sequence (Q15788 whole entry, looked up, the tested form may be a part): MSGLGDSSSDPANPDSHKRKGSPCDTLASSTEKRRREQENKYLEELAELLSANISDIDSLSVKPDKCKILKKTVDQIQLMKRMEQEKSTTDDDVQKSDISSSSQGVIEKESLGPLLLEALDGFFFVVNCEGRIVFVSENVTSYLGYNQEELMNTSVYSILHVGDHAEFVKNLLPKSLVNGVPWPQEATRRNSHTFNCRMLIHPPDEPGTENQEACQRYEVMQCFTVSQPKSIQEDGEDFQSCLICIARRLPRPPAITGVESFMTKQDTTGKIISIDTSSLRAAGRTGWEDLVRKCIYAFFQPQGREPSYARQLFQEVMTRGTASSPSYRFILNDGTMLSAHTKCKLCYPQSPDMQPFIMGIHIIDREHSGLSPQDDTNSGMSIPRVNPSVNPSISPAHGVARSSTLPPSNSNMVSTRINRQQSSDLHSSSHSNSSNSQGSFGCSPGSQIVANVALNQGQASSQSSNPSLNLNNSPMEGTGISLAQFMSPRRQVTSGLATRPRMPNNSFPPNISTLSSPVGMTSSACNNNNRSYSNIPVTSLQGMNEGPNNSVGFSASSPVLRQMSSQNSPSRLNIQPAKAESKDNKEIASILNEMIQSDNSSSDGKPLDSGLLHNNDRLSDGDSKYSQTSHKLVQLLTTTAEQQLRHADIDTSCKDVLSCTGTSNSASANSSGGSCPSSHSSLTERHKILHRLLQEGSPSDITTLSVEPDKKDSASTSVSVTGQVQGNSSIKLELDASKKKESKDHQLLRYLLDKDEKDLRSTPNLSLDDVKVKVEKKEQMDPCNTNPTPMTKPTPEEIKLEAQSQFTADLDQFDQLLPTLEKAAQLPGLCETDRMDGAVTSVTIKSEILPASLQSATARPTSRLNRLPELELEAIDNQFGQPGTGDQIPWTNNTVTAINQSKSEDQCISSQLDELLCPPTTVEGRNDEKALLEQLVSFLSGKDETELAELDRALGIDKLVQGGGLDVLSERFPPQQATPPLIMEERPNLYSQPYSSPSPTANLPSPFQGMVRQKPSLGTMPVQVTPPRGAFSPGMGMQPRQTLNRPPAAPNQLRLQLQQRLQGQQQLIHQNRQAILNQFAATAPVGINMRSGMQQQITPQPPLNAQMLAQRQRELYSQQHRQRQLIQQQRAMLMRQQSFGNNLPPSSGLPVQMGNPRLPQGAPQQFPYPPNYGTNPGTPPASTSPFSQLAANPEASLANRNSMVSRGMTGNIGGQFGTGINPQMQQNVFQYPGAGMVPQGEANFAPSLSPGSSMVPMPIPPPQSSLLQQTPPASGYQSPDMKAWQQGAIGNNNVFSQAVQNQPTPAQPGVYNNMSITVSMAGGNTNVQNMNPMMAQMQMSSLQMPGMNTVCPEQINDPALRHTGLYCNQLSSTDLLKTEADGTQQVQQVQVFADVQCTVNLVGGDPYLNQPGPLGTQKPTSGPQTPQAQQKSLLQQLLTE

Row | SMILES | inhibition [1] | inhibition [2] | inhibition [3] | inhibition [4] | inhibition [5] | inhibition [6] | inhibition [7] | inhibition [8]
1 | Nc1ccc(S(=O)(=O)NNC(=O)C(=O)NNc2ccccc2)cc1 | 12.2% | 8.16% | -15.5% | 18.5% | 5.29% | 18.9% | 17.6% | 39.2% (active)
2 | O=C(O)CSCC(=O)Nc1ccc(C2CCCCC2)cc1 | 72% (active) | 62.4% (active) | 64.2% (active) | 63.7% (active) | 71.4% (active) | 78.8% (active) | 64.5% (active) | 63.6% (active)
3 | COc1ccc(NC(=O)c2sc(=O)n(Cc3ccc(F)c(Cl)c3)c2C)cc1OC | 24.2% | 61.6% (active) | 18.5% | 53.8% (active) | 54.3% (active) | 66.2% (active) | 70.5% (active) | 72.5% (active)
4 | CCC(C)N(CC(=O)Nc1cccc(C)c1C)C(=O)CCl (stereo not given) | 80% (active) | 67% (active) | 52% (active) | 71% (active) | 69.2% (active) | 84.8% (active) | 78.8% (active) | 77.9% (active)
5 | Cc1cc(C)nc(NC(N)=NCCc2ccccc2)n1 | 75.9% (active) | 46.3% (active) | 51.5% (active) | 49.1% (active) | 58.4% (active) | 109% (active) | 88.2% (active) | 93.5% (active)
6 | O=C(N/N=C/c1sc(N2CCOCC2)nc1-c1ccccc1)c1cccc(S(=O)(=O)N2CCOCC2)c1 | 38.1% | 46.1% (active) | 43.6% | 61.9% (active) | 69.9% (active) | 100% (active) | 85.7% (active) | 87.4% (active)
7 | CCCC(=O)NC(c1ccccc1Cl)c1ccc2cccnc2c1O (stereo not given) | 55.3% (active) | 47.8% (active) | 35.6% | 53.4% (active) | 82.7% (active) | 99.2% (active) | 90.3% (active) | 83.2% (active)
8 | Cn1cnc([N+](=O)[O-])c1Sc1nc(N)nc2c1ncn2C1OC(CO)C(O)C1O (stereo not given) | 43.8% (active) | 14.7% | -6.11% | 9.12% | 56.1% (active) | 52% (active) | 24.3% | 45.1% (active)
9 | COc1ccc(C(=O)Nc2nc3ccccc3s2)c(OC)c1 | 92.8% (active) | 91.5% (active) | 84.7% (active) | 87.5% (active) | 93.4% (active) | 93.9% (active) | 92.3% (active) | 90.2% (active)
10 | c1ccc(-c2cccc(-c3ccccn3)n2)nc1 | 75.8% (active) | 39.9% (active) | 56.6% (active) | 32% (active) | 82.3% (active) | 96.7% (active) | 71.8% (active) | 41.8% (active)
11 | OCC1OC(n2cnc3c(NCc4ccccc4O)ncnc32)C(O)C1O (stereo not given) | 81% (active) | 82.1% (active) | 45.3% | 80% (active) | 87.5% (active) | 102% (active) | 90.3% (active) | 86.1% (active)
12 | Cc1cccc(NC(=O)c2cc(Cl)ccc2[N+](=O)[O-])c1 | 42.4% | 27% | 17.7% | 51.4% (active) | 44.3% (active) | 51% (active) | 58.4% (active) | 33.2% (active)
13 | O=C(/C=C/c1cccs1)NC(=S)NNC(=O)c1ccccc1O | 76% (active) | 77.6% (active) | 57% (active) | 78.7% (active) | 76.8% (active) | 106% (active) | 91.8% (active) | 86% (active)
14 | O=NN(CC(=O)NNc1ccccc1)CC(=O)NNc1ccccc1 | 22.6% | 29.9% (active) | 9.03% | 27.5% (active) | 37.4% (active) | 58.7% (active) | 53.1% (active) | 67.5% (active)
15 | Cc1onc(-c2ccccc2)c1C(=O)NC(=S)NNC(=O)c1ccccc1O | 54.8% (active) | 82% (active) | 66.5% (active) | 77.6% (active) | 70% (active) | 96.8% (active) | 83.4% (active) | 83.3% (active)
16 | C(=NNc1ccc2ccccc2n1)c1ccccn1 | 60.6% (active) | -12% | -75.3% | -33.3% | 65.4% (active) | 51% (active) | 59.2% (active) | -44.1%
17 | Cc1cccc2sc(NNC(=O)c3ccc(S(=O)(=O)N4CC(C)CC(C)C4)cc3)nc12 (stereo not given) | 31% | 23.7% | 32.8% | 34% (active) | 25% | 45% (active) | 36.2% | 40.9% (active)
18 | COc1cccc(/C=N/NC(=O)c2ccc(-c3ccccc3)cc2)c1O | 28.9% | 39.8% (active) | 37.3% | 40.6% (active) | 48.9% (active) | 81% (active) | 36.4% | 80.1% (active)

Row | SMILES | inhibition [1] | inhibition [2] | inhibition [3] | inhibition [4] | inhibition [5] | inhibition [6] | inhibition [7] | inhibition [8]
19 | CC(C)CC[n+]1ccccc1/C=C/c1ccc(N(C)C)cc1 | 60.5% (active) | 79.3% (active) | 54.6% (active) | 79.3% (active) | 64.3% (active) | 105% (active) | 90.4% (active) | 87.1% (active)
20 | CCN(CC)CCCNc1nc2ccccc2c2[nH]c3ccc(OC)cc3c12 | -19.2% | 49% (active) | -3.04% | 48.8% (active) | 30.1% (active) | 44.4% (active) | 60.5% (active) | 71.7% (active)
21 | CC(C)(O)C#Cc1ccc([C@@H]2C[C@H]3CN(c4ccccc4)C(=O)[C@]34CCCN24)s1 | 42.9% | 41.9% (active) | 45.8% | 42.1% (active) | 61.3% (active) | 82% (active) | 28.3% | 88.8% (active)
22 | C=C1C(=O)c2sccc2C(c2ccc(OC)c(OC)c2)C1COC(C)=O (stereo not given) | 67.7% (active) | 59% (active) | 6.09% | 58.4% (active) | 69.8% (active) | 95.4% (active) | 92.8% (active) | 82.4% (active)
23 | CN(Cc1cnc2nc(N)nc(N)c2n1)c1ccc(C(=O)NC(CCC(=O)O)C(=O)O)cc1 (stereo not given) | 66.2% (active) | 22% | 52.3% (active) | 10.5% | 76.1% (active) | 50.5% (active) | 46.2% (active) | 19.9%
24 | OCC1OC(n2cnc3c(NCc4ccco4)ncnc32)C(O)C1O (stereo not given) | 71.1% (active) | 53.4% (active) | 33.5% | 48.7% (active) | 65.1% (active) | 60.3% (active) | 85.7% (active) | 67.7% (active)
25 | COc1cc(Cn2c3ccc(NC(=O)CCc4ccc(O)cc4)cc3c(=O)n2C)ccc1F | 42.6% | 61.3% (active) | 31.5% | 56.6% (active) | 56% (active) | 70.8% (active) | 69.3% (active) | 71.1% (active)
26 | CN(Cc1cnc2nc(N)nc(N)c2n1)c1ccc(C(=O)NC(CCC(=O)O)C(=O)O)c2ccccc12 (stereo not given) | 63.8% (active) | 15% | 68% (active) | 13.2% | 77.9% (active) | 45.5% (active) | 47.6% (active) | 12.9%
27 | COc1cccc(/C=N/Nc2ccc(C(=O)O)cc2)c1O | 68% (active) | 63.8% (active) | 12.8% | 64.4% (active) | 68.7% (active) | 68.3% (active) | 73% (active) | 68.7% (active)
28 | N=c1c2c(n(Cc3ccc(Cl)cc3)c3c1CCC3)CCC2 | 55.8% (active) | 68.7% (active) | 47.1% (active) | 61.9% (active) | 58.6% (active) | 105% (active) | 85.1% (active) | 78.3% (active)
29 | Nc1ncnc2c(C3OC(CO)C(O)C3O)c[nH]c12 (stereo not given) | 97.4% (active) | 96.5% (active) | 95.7% (active) | 96% (active) | 95.6% (active) | 111% (active) | 98.2% (active) | 97.7% (active)
30 | COc1cccc(/C=N\NC(=O)c2ccc(Cn3cc(Br)c([N+](=O)[O-])n3)o2)c1O | 33% | 38.4% (active) | 35% | 29.9% (active) | 63.8% (active) | 74.5% (active) | 71.3% (active) | 73.2% (active)
31 | O=C(NC(Nc1nc2ccc([N+](=O)[O-])cc2s1)(C(F)(F)F)C(F)(F)F)c1cccnc1 | 62.8% (active) | 75.3% (active) | 26.9% | 75.3% (active) | 81.4% (active) | 104% (active) | 95.1% (active) | 88.7% (active)
32 | CCCCCCn1c2c(c(=N)c3c1CCC3)CCC2 | 61.3% (active) | 76.9% (active) | 55.4% (active) | 76.4% (active) | 68.7% (active) | 110% (active) | 91.7% (active) | 93.6% (active)
33 | CCC(=O)Nc1cccc(C(=O)/C=C/c2cc(Br)ccc2OC)c1 | 70.8% (active) | 62.1% (active) | 60.6% (active) | 59.4% (active) | 81.2% (active) | 105% (active) | 94.1% (active) | 82.9% (active)
34 | CC1(C)CC2CC(C)(CN2S(=O)(=O)c2ccc(C(=O)Nc3ccc(S(=O)(=O)N4CCOCC4)cc3)cc2)C1 (stereo not given) | 24.1% | 42.4% (active) | 4.08% | 44.1% (active) | 22.1% | 53.1% (active) | 46.4% (active) | 57.8% (active)
35 | OCCCNc1cc(-c2ccnc(Nc3cccc(Cl)c3)n2)ccn1 | 95.9% (active) | 97.1% (active) | 84.5% (active) | 96.3% (active) | 89.9% (active) | 108% (active) | 96.5% (active) | 97.9% (active)
